In the library only some 1.1% were active in any assay of this set; here they are far more common.
RGS4 inhibitor: blocks human RGS4-accelerated GTP hydrolysis; P49798; 0.039% of 390,000 active; Potency, µM (doses to about 114 µM), inactives show at the top dose activity change, negative = inhibition, most hits filed as inhibitors; Transcreener GDP fluorescence polarization, RGS4-accelerated GTP hydrolysis; AID 504845; note: nearly all actives have a fitted effect of over 75% in size
Target sequence (P49798 whole entry, looked up): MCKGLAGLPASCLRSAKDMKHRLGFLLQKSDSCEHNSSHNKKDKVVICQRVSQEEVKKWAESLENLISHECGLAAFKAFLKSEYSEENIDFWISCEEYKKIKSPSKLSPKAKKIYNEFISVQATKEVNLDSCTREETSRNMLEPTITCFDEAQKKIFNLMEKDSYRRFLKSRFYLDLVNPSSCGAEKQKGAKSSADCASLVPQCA
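MLSMR compounds (23 nl, pin-transferred) preincubated 10 min at room temperature with a 500nM (2x) first reagent, then RGS4 at 900nM (2x) plus Transcreener GDP mix added; fluorescence polarization (620/688 nm) read before and after 90 min at 30 °C.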
IDH1 R132H inh: inhibitors of human mutant IDH1 R132H. O75874. IDH1-R132H enzyme, NADPH consumption, diaphorase/resazurin fluorescence. Potency, µM (top dose mostly 76.6 µM), without a hit: at the highest dose activity change, negative = inhibition, actives largely listed as inhibitors. 0.093% of 390,000 active. AID 602179; note: nearly all actives have a fitted effect of over 65% in size
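IDH1-R132H (0.5 ug/mL) preincubated 30 min with compound, then NADPH (0.016 mM) and alpha-KG (2 mM) added; 80 min at RT, pH 7.5. Remaining NADPH coupled via diaphorase/resazurin to fluorescence (540/590 nm); concentration-response curves normalized to no-enzyme control.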
TrxR1 substrate: rat thioredoxin reductase 1 substrate activity; AID 588456; 0.01% of 390,000 active; purified TrxR1 substrate turnover, NADPH consumption readout; Potency, µM (top dose mostly 114 µM), inactives show at the highest dose activity change, negative = substrate turnover; note: nearly all actives have a fitted effect of over 50% in size
Target sequence (O89049 whole entry, looked up): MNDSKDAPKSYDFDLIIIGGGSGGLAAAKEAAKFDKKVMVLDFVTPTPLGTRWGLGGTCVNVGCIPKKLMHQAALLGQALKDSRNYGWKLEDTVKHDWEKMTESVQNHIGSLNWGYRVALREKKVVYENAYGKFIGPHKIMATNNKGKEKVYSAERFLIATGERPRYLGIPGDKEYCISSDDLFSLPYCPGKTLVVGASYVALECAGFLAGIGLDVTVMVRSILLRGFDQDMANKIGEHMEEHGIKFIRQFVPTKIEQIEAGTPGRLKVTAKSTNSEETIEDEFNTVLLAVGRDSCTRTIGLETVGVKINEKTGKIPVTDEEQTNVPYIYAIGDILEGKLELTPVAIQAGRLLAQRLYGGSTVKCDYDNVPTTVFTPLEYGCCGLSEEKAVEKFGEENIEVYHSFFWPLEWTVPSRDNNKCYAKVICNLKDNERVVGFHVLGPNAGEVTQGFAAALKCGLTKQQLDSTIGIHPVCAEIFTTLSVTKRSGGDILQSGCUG
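Rat TrxR1, dispensed at 90 nM, was prereduced with 400 uM NADPH (final) for 5 min at ~22 deg C, then incubated with compound 15 min before 400 uM selenite. A first-read NADPH fluorescence drop versus no-compound background flagged substrates.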
Eya2 inh: inhibitors of human Eya2 phosphatase activity. Potency, µM (top dose mostly 76.9 µM), without a hit: at the highest dose activity, negative = inhibition, most hits filed as inhibitors. 0.006% of 330,000 active. AID 488837. O00167. recombinant Eya2, OMFP fluorescence dephosphorylation (OMFP is methylfluorescein phosphate)
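Eya2 protein (added as 0.2 uM solution) was preincubated with compound for 10 min at ambient temperature in 50 mM HEPES pH 7.5, 50 mM NaCl, 5 uM MgCl2, 0.05% BSA, 1 mM DTT. OMFP (added at 50 uM) then reacted 10 min; fluorescence read at 485/525 nm.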
TrxR1 inh: rat TrxR1 inhibition; O89049; recombinant rTrxR1, NADPH fluorescence consumption, selenite substrate; 1% of 390,000 active; Potency, µM (highest dose often 114 µM), without a hit: at the top dose activity change, negative = inhibition, most hits filed as inhibitors; note: nearly all actives have a fitted effect of over 65% in size
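Rat TrxR1 (90 nM in the dispensed reagent) was pre-reduced with 400 uM NADPH for 5 min at room temperature, then incubated with compound for 15 min. After 400 uM selenite was added, NADPH fluorescence (Ex 340/Em 450 nm) was followed for 8 min.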
Numbers without * were called inactive; [ ] = remark or other dose. Calls come from the whole dose curve; as a rule, active = well fitted curve in the direction sought with a large enough effect; inconclusive = small, poorly fitted or top-dose-only effect, or another doubt; inactive = no such curve, though single readings can be large; an effect the other way counts as inactive or inconclusive. % is set by controls: 0 for no effect and ±100 for the full control effect; potency is the fitted concentration of half-maximal effect.

What do the screens show for `O=C1/C(=C/c2ccc(O)cc2)COc2ccccc21`?
RGS4 inhibitor: 0%; IDH1 R132H inh: 3%; TrxR1 substrate: -4%; Eya2 inh: -4%; TrxR1 inh: -33%

Results for O=C1c2ccccc2NC(c2ccc(Br)o2)N1O (stereo unspecified) ?
RGS4 inhibitor: -29%; TrxR1 substrate: -8%; Eya2 inh: 0%; TrxR1 inh: inconclusive

What do the screens show for `CCc1ccc(-n2c(CCC(=O)O)ccc2-c2cccs2)cc1`?
RGS4 inhibitor: -48%; IDH1 R132H inh: 9%; TrxR1 substrate: 8%; TrxR1 inh: 35µM*

How did COc1cc(C=c2c3ccccc3n3c2cc(-c2ccccc2)[n+]3C)cc(OC)c1OC do in these assays?
RGS4 inhibitor: inconclusive; IDH1 R132H inh: -3%; TrxR1 substrate: -10%; TrxR1 inh: 50µM*

How did Cc1c(Br)cc(C(=O)NCc2ccco2)c(C)c1C do in these assays?
RGS4 inhibitor: -34%; IDH1 R132H inh: 7%; TrxR1 substrate: 6%[57.1 µM]; Eya2 inh: 7%; TrxR1 inh: -48%

Results for O=C(CN1CCCN(S(=O)(=O)c2ccc(Br)cc2)CC1)Nc1cccc(C(F)(F)F)c1 ?
RGS4 inhibitor: -26%; IDH1 R132H inh: 1%; TrxR1 substrate: -7%; TrxR1 inh: 50µM*

What do the screens show for `COc1ccc(C(C(=O)NC2CCCCC2)N(C(=O)c2ccco2)c2ccccc2OC)cc1` (stereo unspecified)?
RGS4 inhibitor: 28%; IDH1 R132H inh: 0%; TrxR1 substrate: 11%[0.457 µM]; Eya2 inh: -4%; TrxR1 inh: 3%

Results for O=C(Oc1oc(-c2ccco2)nc1C=Nc1ccccc1)c1ccoc1 ?
RGS4 inhibitor: -14%; IDH1 R132H inh: -5%; TrxR1 substrate: 10%; Eya2 inh: 15%; TrxR1 inh: 3.5µM*

Results for COC(=O)C1=C(C)N(c2cccc3ccccc23)C(=O)C1 ?
RGS4 inhibitor: -25%; IDH1 R132H inh: 10%; TrxR1 substrate: 0%; Eya2 inh: -16%; TrxR1 inh: 25µM*

Results for CC(Oc1ccccc1)C(=O)OCC(=O)Nc1sccc1C(N)=O (stereo unspecified) ?
RGS4 inhibitor: -8%; IDH1 R132H inh: 5%; TrxR1 substrate: -6%; Eya2 inh: 3%; TrxR1 inh: -3%

How did O=C(OCc1ccco1)c1ccc(S(=O)(=O)N2CCCCC2)cc1 do in these assays?
RGS4 inhibitor: -1%; IDH1 R132H inh: 1%; TrxR1 substrate: 2%[57.1 µM]; Eya2 inh: 5%; TrxR1 inh: 18µM*

Results for CCOCC(=O)Nc1c(C(=O)Nc2ccc3c(c2)OCCO3)oc2ccccc12 ?
RGS4 inhibitor: -1%; IDH1 R132H inh: 5%; TrxR1 substrate: -17%[57.1 µM]; Eya2 inh: -10%; TrxR1 inh: -2%[57.1 µM]

What do the screens show for `CCOC(=O)c1c(NC(C)=O)sc2c1CCC(C=O)=C2Sc1ccccc1`?
RGS4 inhibitor: -19%; IDH1 R132H inh: 0%; TrxR1 substrate: 6%; Eya2 inh: 37%; TrxR1 inh: 1.3µM*

Results for COc1cc(/C=C2\C(=O)ON=C2c2ccc(Cl)cc2)ccc1O ?
RGS4 inhibitor: inconclusive; IDH1 R132H inh: -11%; TrxR1 substrate: -1%; TrxR1 inh: 20µM*

What do the screens show for `O=C(O)c1cccc(Cn2c(Cl)c(/C=N/NC(=O)c3ccco3)sc2=O)c1`?
RGS4 inhibitor: -20%; IDH1 R132H inh: 9%; TrxR1 substrate: -19%; Eya2 inh: 1%; TrxR1 inh: 79µM*

Results for O=C(Nc1cccc(C2=NCCN2)c1)Nc1cccc(C2=NCCN2)c1 ?
RGS4 inhibitor: -33%; IDH1 R132H inh: 1%; TrxR1 substrate: -5%; TrxR1 inh: 3%

How did O=C1OC(c2cccs2)=N/C1=C\c1ccc(-c2ccccc2Cl)o1 do in these assays?
RGS4 inhibitor: 4%; IDH1 R132H inh: 6%; TrxR1 substrate: -9%; Eya2 inh: 17%; TrxR1 inh: inconclusive

How did CCC(C)S(=O)(=O)c1oc(-c2ccc(F)cc2)nc1S(=O)(=O)c1ccc(F)cc1 (stereo unspecified) do in these assays?
RGS4 inhibitor: -24%; IDH1 R132H inh: 6%; TrxR1 substrate: 12%; TrxR1 inh: 2µM*

What do the screens show for `CCOC(=O)Cn1ccc(O)c(Cc2ccc(Cl)cc2Cl)c1=O`?
RGS4 inhibitor: -5%; IDH1 R132H inh: 1%; TrxR1 substrate: 10%[57.1 µM]; Eya2 inh: -1%; TrxR1 inh: 8%[57.1 µM]

Results for O=C(NCC(Cl)c1ccc2ccccc2c1)c1c(F)cccc1F (stereo unspecified) ?
RGS4 inhibitor: 2%; IDH1 R132H inh: 12%; TrxR1 substrate: 3%; Eya2 inh: -2%; TrxR1 inh: 31%

What do the screens show for `CC1(C)CC(=O)C2=C(C1)N(Cc1ccccc1)C(=O)C2(NC(=O)C(C)(C)C)C(F)(F)F` (stereo unspecified)?
RGS4 inhibitor: 5%; IDH1 R132H inh: 6%; TrxR1 substrate: -6%; Eya2 inh: -11%; TrxR1 inh: -4%

Results for CCOC(=O)c1cnc(-c2ccc(C(F)(F)F)cn2)[nH]c1=O ?
RGS4 inhibitor: -36%; IDH1 R132H inh: 7%; TrxR1 substrate: 3%[57.1 µM]; Eya2 inh: -5%; TrxR1 inh: 5%[57.1 µM]

What do the screens show for `CCOC(=O)COc1c(Cl)cc(/C=C2\N=C(C)OC2=O)cc1OC`?
RGS4 inhibitor: -22%; IDH1 R132H inh: 4%; TrxR1 substrate: 8%[57.1 µM]; TrxR1 inh: 14µM*

What do the screens show for `CCC(C)Cn1cnc2c(SCc3ccccn3)nc(N)nc21` (stereo unspecified)?
RGS4 inhibitor: 4%; IDH1 R132H inh: 1%; TrxR1 substrate: 1%; TrxR1 inh: 16%

What do the screens show for `CC1=NOC(=O)/C1=C\c1ccc(-c2cc(Cl)ccc2Cl)o1`?
RGS4 inhibitor: -71%; IDH1 R132H inh: 8%; TrxR1 substrate: 10%; Eya2 inh: -2%; TrxR1 inh: 16µM*

How did Cc1ccc(C(=O)NCC(c2ccc(Cl)cc2)N2CCCCC2)cc1 (stereo unspecified) do in these assays?
RGS4 inhibitor: 7%; IDH1 R132H inh: -6%; TrxR1 substrate: -2%; TrxR1 inh: 7%

Results for COc1ccc(C)c2sc(NC(=O)CCS(=O)(=O)c3ccccc3)nc12 ?
RGS4 inhibitor: -11%; IDH1 R132H inh: 11%; TrxR1 substrate: 2%; Eya2 inh: 4%; TrxR1 inh: 40µM*

What do the screens show for `CN(C)S(=O)(=O)c1cccc(NC(=S)Nc2cc(Cl)cc(Cl)c2)c1`?
RGS4 inhibitor: -25%; IDH1 R132H inh: 4%; TrxR1 substrate: -8%; Eya2 inh: 2%; TrxR1 inh: 20µM*

How did O=C(O)C=Cc1ccc(Cn2ccnc2)cc1 do in these assays?
RGS4 inhibitor: 2.7µM*
